Test results as given in PubChem BioAssay (NCATS).
Inconclusive results are not listed. Entries that show only a call come without a potency. Calls of active or inactive are those of the source. Calls come from the whole dose curve; as a rule, active = well fitted curve in the direction sought with a large enough effect; inconclusive = small, poorly fitted or top-dose-only effect, or another doubt; inactive = no such curve, though single readings can be large; an effect the other way counts as inactive or inconclusive.

What was measured:
[1] = qHTS of pediatric cancer cell lines to identify multiple opportunities for drug repurposing: Primary screen for SK-N-SH cells (AID 1347098); settings: SK-N-SH viability, CellTiter-Glo luminescence, 48 h; series mostly up to 57 µM; note: nearly all actives have a fitted effect of over 65% in size; note: potency is the fitted concentration of half-maximal effect
Method in brief: (§1)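 Cells (500-1,000/well) rested 5 h, then received compounds for 48 h; metabolically active cells were measured by CellTiter-Glo luminescence. Final concentrations spanned up to 46 µM (MIPE, 11-point) or 0.59 nM-46 µM (NPC, 8-point) in primary screens, 11-point in follow-ups.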

[2] = qHTS of pediatric cancer cell lines to identify multiple opportunities for drug repurposing: Primary screen for NB1643 cells (AID 1347099); settings: NB1643 neuroblastoma viability, CellTiter-Glo luminescence, 48 h; series mostly up to 46 µM; note: nearly all actives have a fitted effect of over 50% in size
Method in brief: (§2)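 ATP-based luminescence (CellTiter-Glo) quantifies viability after a 48-hour exposure. Compounds are dosed across 8 or 11 final concentrations; DMSO and 2.3 µM bortezomib serve as controls.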

[3] = qHTS of pediatric cancer cell lines to identify multiple opportunities for drug repurposing: Primary screen for LAN-5 cells (AID 1347100); settings: LAN-5 neuroblastoma viability, CellTiter-Glo luminescence, 48 h; series mostly up to 46 µM; note: potency is the fitted concentration of half-maximal effect
Method in brief: as §1

[4] = qHTS of pediatric cancer cell lines to identify multiple opportunities for drug repurposing: Primary screen for BT-12 cells (AID 1347101); settings: BT-12 viability, CellTiter-Glo luminescence, 48 h; series mostly up to 57.3 µM; note: nearly all actives have a fitted effect of over 25% in size; note: potency is the fitted concentration of half-maximal effect
Method in brief: as §1

[5] = qHTS of pediatric cancer cell lines to identify multiple opportunities for drug repurposing: Primary screen for Rh18 cells (AID 1347102); settings: Rh18 rhabdomyosarcoma viability, CellTiter-Glo luminescence, 48 h; series mostly up to 46 µM; note: nearly all actives have a fitted effect of over 65% in size; note: potency is the fitted concentration of half-maximal effect
Method in brief: as §1

[6] = qHTS of pediatric cancer cell lines to identify multiple opportunities for drug repurposing: Primary screen for OHS-50 cells (AID 1347103); settings: OHS-50 osteosarcoma viability, CellTiter-Glo luminescence, 48 h; series mostly up to 57.3 µM; note: nearly all actives have a fitted effect of over 40% in size; note: potency is the fitted concentration of half-maximal effect
Method in brief: as §1

[7] = qHTS of pediatric cancer cell lines to identify multiple opportunities for drug repurposing: Primary screen for RD cells (AID 1347104); settings: RD rhabdomyosarcoma viability, CellTiter-Glo luminescence, 48 h; series mostly up to 46 µM; note: nearly all actives have a fitted effect of over 55% in size; note: potency is the fitted concentration of half-maximal effect
Method in brief: as §2

[8] = qHTS of pediatric cancer cell lines to identify multiple opportunities for drug repurposing: Primary screen for MG 63 (6-TG R) cells (AID 1347105); settings: MG 63 (6-TG R) viability, CellTiter-Glo, 48 h; series mostly up to 46 µM; note: nearly all actives have a fitted effect of over 50% in size
Method in brief: as §2

[9] = qHTS of pediatric cancer cell lines to identify multiple opportunities for drug repurposing: Primary screen for Rh30 cells (AID 1347107); settings: Rh30 rhabdomyosarcoma viability, CellTiter-Glo luminescence, 48 h; series mostly up to 46 µM; note: nearly all actives have a fitted effect of over 75% in size
Method in brief: as §1

[10] = qHTS of pediatric cancer cell lines to identify multiple opportunities for drug repurposing: Primary screen for Rh41 cells (AID 1347108); settings: Rh41 rhabdomyosarcoma viability, CellTiter-Glo luminescence, 48 h; series mostly up to 46 µM; note: nearly all actives have a fitted effect of over 70% in size; note: potency is the fitted concentration of half-maximal effect
Method in brief: as §2

[11] = qHTS of pediatric cancer cell lines to identify multiple opportunities for drug repurposing: Primary screen for control Hh wild type fibroblast cells (AID 1347106); settings: Hh wild-type fibroblast viability, CellTiter-Glo luminescence, 48 h; series mostly up to 46 µM;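 note: a drop in luminescence marks cytotoxicity and a rise apparent proliferation; nearly all actives have a fitted effect of over 55% in size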
Method in brief: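 Viability after 48 h compound treatment at 37C, 500-1,000 cells/well, read as ATP luminescence with CellTiter-Glo. Primary screens used 11-point (MIPE, 0.78 nM-46 µM) or 8-point (NPC, 0.59 nM-46 µM) final concentrations; follow-up screens used 11-point dilutions.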

[12] = qHTS of pediatric cancer cell lines to identify multiple opportunities for drug repurposing: Confirmatory screen for A673 cells (AID 1347110); settings: A673 Ewing sarcoma cell viability; series mostly up to 45.9 µM;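 note: potency is the fitted concentration of half-maximal effect; cells exposed to compound for 48 h before the viability read; nearly all actives have a fitted effect of over 65% in size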
Method in brief: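 Forty-eight-hour viability assay. Follow-up compounds ran at 11-point dilutions; positive control bortezomib at 2.3 uM final, neutral control DMSO.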

[13] = qHTS of pediatric cancer cell lines to identify multiple opportunities for drug repurposing: Confirmatory screen for SK-N-MC cells (AID 1347111); settings: SK-N-MC cell viability; series mostly up to 45.9 µM;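 note: potency is the fitted concentration of half-maximal effect; cells exposed to compound for 48 h before the readout; nearly all actives have a fitted effect of over 70% in size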
Method in brief: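 Seed 500-1,000 cells/well; rest 5 h at 37 degrees C. Pin-transfer compounds, 11-point titration. Incubate 48 h. Add CellTiter-Glo, 15 min RT, read luminescence.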

[14] = qHTS of pediatric cancer cell lines to identify multiple opportunities for drug repurposing: Confirmatory screen for BT-12 cells (AID 1347112); settings: BT-12 rhabdoid tumor cells, viability; series mostly up to 45.9 µM; note: potency is the fitted concentration of half-maximal effect; nearly all actives have a fitted effect of over 55% in size
Method in brief: as §1

[15] = qHTS of pediatric cancer cell lines to identify multiple opportunities for drug repurposing: Confirmatory screen for LAN-5 cells (AID 1347113); settings: LAN-5 neuroblastoma cell viability; series mostly up to 45.9 µM; note: potency is the fitted concentration of half-maximal effect; nearly all actives have a fitted effect of over 65% in size
Method in brief: as §1

[16] = qHTS of pediatric cancer cell lines to identify multiple opportunities for drug repurposing: Confirmatory screen for DAOY cells (AID 1347114); settings: DAOY medulloblastoma cells viability, cytotoxicity qHTS; series mostly up to 45.9 µM
Method in brief: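 Viability measured as metabolically active cells via CellTiter-Glo luminescence following 48 hours of compound exposure, 11-point dilutions in confirmatory testing. 500-1,000 cells/well plated 5 hours before dosing; controls were DMSO and 2.3 µM bortezomib.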

[17] = qHTS of pediatric cancer cell lines to identify multiple opportunities for drug repurposing: Confirmatory screen for NB-EBc1 cells (AID 1347115); settings: NB-EBc1 neuroblastoma cells, viability (cytotoxicity); series mostly up to 45.9 µM;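 note: potency is the fitted concentration of half-maximal effect; cells exposed to compound for 48 h before the viability read; nearly all actives have a fitted effect of over 45% in size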
Method in brief: as §1

[18] = qHTS of pediatric cancer cell lines to identify multiple opportunities for drug repurposing: Confirmatory screen for BT-37 cells (AID 1347117); settings: BT-37 pediatric cancer cells, viability; series mostly up to 45.9 µM; note: potency is the fitted concentration of half-maximal effect; nearly all actives have a fitted effect of over 55% in size
Method in brief: as §1

[19] = qHTS of pediatric cancer cell lines to identify multiple opportunities for drug repurposing: Confirmatory screen for TC32 cells (AID 1347118); settings: TC32 Ewing sarcoma cells viability qHTS; series mostly up to 45.9 µM
Method in brief: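 Luminescent ATP read-out (CellTiter-Glo) of metabolically active TC32 cells after 48 h exposure. Concentration-response curves came from 11-point (MIPE, 0.78 nM–46 µM) or 8-point (NPC, 0.59 nM–46 µM) primary titrations; follow-up used 11 points.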

[20] = qHTS of pediatric cancer cell lines to identify multiple opportunities for drug repurposing: Confirmatory screen for MG 63 (6-TG R) cells (AID 1347119); settings: MG-63 (6-TG resistant) osteosarcoma viability; series mostly up to 45.9 µM
Method in brief: as §1

SMILES	Potency [1]	Potency [2]	Potency [3]	Potency [4]	Potency [5]	Potency [6]	Potency [7]	Potency [8]	Potency [9]	Potency [10]	Potency [11]	Potency [12]	Potency [13]	Potency [14]	Potency [15]	Potency [16]	Potency [17]	Potency [18]	Potency [19]	Potency [20]
CN1CCCN=C1/C=C/c1cccs1	inactive	inactive	inactive	inactive	inactive	inactive	inactive	inactive	inactive	inactive	–	–	–	–	–	–	–	–	–	–
CN(C(=O)C(Cl)Cl)c1ccc(OC(=O)c2ccco2)cc1	inactive	inactive	inactive	inactive	inactive	inactive	inactive	inactive	inactive	inactive	–	–	–	–	–	–	–	–	–	–
O=C(NN1CCCC1)NS(=O)(=O)c1ccc(Cl)cc1	inactive	inactive	inactive	inactive	inactive	inactive	–	inactive	inactive	inactive	inactive	–	–	–	–	–	–	–	–	–
OCCCc1ccccc1	inactive	inactive	inactive	inactive	inactive	inactive	–	inactive	inactive	inactive	inactive	–	–	–	–	–	–	–	–	–
O=C(O)CCCC[C@@H]1SC[C@@H]2NC(=O)N[C@@H]21	inactive	inactive	inactive	inactive	inactive	inactive	–	inactive	inactive	inactive	inactive	–	–	–	–	–	–	–	–	–
CCCCOCCOC(=O)c1cccnc1	inactive	inactive	inactive	inactive	inactive	inactive	inactive	inactive	inactive	inactive	–	–	–	–	–	–	–	–	–	–
CCCCCCCCCCCCCCCC[n+]1ccccc1	7.7 µM (active)	inactive	13.3 µM (active)	6.92 µM (active)	7.5 µM (active)	2.46 µM (active)	13.3 µM (active)	–	–	11.9 µM (active)	–	–	–	–	–	–	–	–	–	–
C1=CC2C3C=CC(C3)C2C1 (centres undefined)	inactive	inactive	inactive	inactive	inactive	inactive	inactive	inactive	inactive	inactive	–	–	–	–	–	–	–	–	–	–
CC1CC(=O)NN=C1c1ccc(NCC(C)(C)NCC(O)COc2cc(Cl)ccc2C#N)cc1 (centres undefined)	inactive	inactive	inactive	inactive	inactive	inactive	inactive	inactive	inactive	inactive	–	–	–	–	–	–	–	–	–	–
COc1cc(S(N)(=O)=O)cc(C(=O)O)c1OC	inactive	inactive	inactive	inactive	inactive	inactive	–	inactive	inactive	inactive	inactive	–	–	–	–	–	–	–	–	–
CCCC(=O)O[C@]1(C(=O)CC)CC[C@H]2[C@@H]3CCC4=CC(=O)CC[C@]4(C)[C@H]3[C@@H](O)C[C@@]21C	inactive	inactive	inactive	inactive	inactive	–	inactive	inactive	inactive	–	inactive	–	–	–	–	–	–	–	–	–
O=c1[nH]c(=O)n([C@H]2O[C@H](CO)[C@@H](O)[C@@H]2O)cc1/C=C\Br	inactive	inactive	inactive	inactive	inactive	inactive	–	inactive	inactive	inactive	inactive	–	–	–	–	–	–	–	–	–
O=C(CCCl)NCc1ccccc1	inactive	inactive	inactive	inactive	inactive	inactive	–	inactive	inactive	inactive	inactive	–	–	–	–	–	–	–	–	–
NS(=O)(=O)c1cc(C(=O)NN2C[C@H]3[C@H]4CCC(C4)[C@H]3C2)ccc1Cl	inactive	inactive	inactive	inactive	inactive	inactive	–	inactive	inactive	inactive	inactive	–	–	–	–	–	–	–	–	–
O=C(O)CNC(=O)CNC(=O)CNC(=O)CSC(=O)c1ccccc1	inactive	inactive	inactive	inactive	inactive	inactive	–	inactive	inactive	inactive	inactive	–	–	–	–	–	–	–	–	–
CCCc1ncc(C(=O)O)s1	inactive	inactive	inactive	inactive	inactive	inactive	inactive	inactive	inactive	inactive	–	–	–	–	–	–	–	–	–	–
CCCCCCCCCCCCCCCCCCN(C)C	inactive	inactive	inactive	inactive	inactive	inactive	–	inactive	inactive	inactive	inactive	–	–	–	–	–	–	–	–	–
Cc1cc(OCCOCC[N+](C)(C)Cc2ccccc2)ccc1C(C)(C)CC(C)(C)C	34.4 µM (active)	inactive	21.1 µM (active)	6.17 µM (active)	10.6 µM (active)	4.37 µM (active)	18.8 µM (active)	–	–	–	inactive	1.04 µM (active)	2.61 µM (active)	13.1 µM (active)	9.27 µM (active)	11.7 µM (active)	16.5 µM (active)	10.4 µM (active)	2.93 µM (active)	9.27 µM (active)
CCNC(=O)NCCCOc1cccc(CN2CCCCC2)c1	inactive	inactive	inactive	inactive	inactive	inactive	inactive	inactive	inactive	inactive	–	–	–	–	–	–	–	–	–	–
CCOC(=O)c1cc(=O)c2c(OCC(COc3cccc4oc(C(=O)OCC)cc(=O)c34)OC(=O)[C@@H](N)CCCCN)cccc2o1	inactive	inactive	inactive	inactive	inactive	inactive	–	inactive	inactive	inactive	inactive	–	–	–	–	–	–	–	–	–
